Several values for one entry are separate records, joined by “and”; a condition that tells them apart may be missing. Identical values can stand only once. Results filed as inconclusive are left out. The source holds several records for some structures; these can differ, active in one and inactive in another. Activity calls are given as the source filed them. The call rests on the fitted dose curve; in most records, active means well fitted curve in the direction sought with a large enough effect in the repeat runs; inconclusive means weak or mixed curves; inactive means no such curve, though single readings can be large; an effect the other way counts as inactive or inconclusive.
Tests used:
[1] = qHTS RealTime-Glo MT Cell Viability Assay in HepG2 cells - 40 hour (AID 1224870); further: nearly all actives have a fitted effect of over 50% in size
Summary of the method: (§1)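 Real-time viability: cells seeded at 600 per well together with NanoLuc and cell-permeant prosubstrate, compounds added after 5 h incubation. Luminescence tracked at 0, 8, 16, 24, 32 and 40 h of exposure.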

[2] = A CellTox Green Cytotoxicity Assay to monitor cytotoxicity in HEK293 cells - 40 hour (AID 1224871); further: nearly all actives have a fitted effect of over 45% in size; further: potency means the concentration at half of the fitted maximal effect
Summary of the method: (§2)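 HEK293 cells premixed with CellTox Green dye were seeded at 600 cells/well and left 5 h at 37 C/5% CO2 before pin transfer of 23 nL compound in DMSO. Fluorescence from dye bound to dead-cell DNA was read during 40 h treatment.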

[3] = qHTS RealTime-Glo MT Cell Viability Assay in HepG2 cells - 8 hour (AID 1224873); further: nearly all actives have a fitted effect of over 55% in size
Summary of the method: as §1

[4] = qHTS RealTime-Glo MT Cell Viability Assay in HEK293 cells - 40 hour (AID 1224874); conditions: RealTime-Glo luminescence; max response: stronger effect = lower value; further: nearly all actives have a fitted effect of over 50% in size; further: potency means the concentration at half of the fitted maximal effect
Summary of the method: (§3)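 HEK293 cells mixed with RealTime-Glo reagents (NanoLuc plus cell-permeant prosubstrate) at 600 cells/well, preincubated 5 h at 37 C/5% CO2, then given 23 nL compound in DMSO. Nonlytic luminescence from viable cells was read at 0, 8, 16, 24, 32 and 40 h.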

[5] = A CellTox Green Cytotoxicity Assay to monitor cytotoxicity in HepG2 cells - 16 hour (AID 1224876); further: nearly all actives have a fitted effect of over 45% in size; further: potency means the concentration at half of the fitted maximal effect
Summary of the method: (§4)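 HepG2 cells were seeded together with the CellTox Green dye at 600 cells/well, left 5 h at 37 C/5% CO2, then given compounds in DMSO. Fluorescence from dye bound to dead-cell DNA was read repeatedly over 40 h of treatment at 37 C.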

[6] = qHTS RealTime-Glo MT Cell Viability Assay in HepG2 cells - 32 hour (AID 1224877); further: nearly all actives have a fitted effect of over 55% in size
Summary of the method: (§5)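 HepG2 cells were seeded at 600 cells/well together with NanoLuc luciferase and a cell-permeant prosubstrate, preincubated 5 h at 37 C/5% CO2, then pin-dosed with compounds in DMSO. Nonlytic luminescence from viable cells was read at each time point.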

[7] = A CellTox Green Cytotoxicity Assay to monitor cytotoxicity in HepG2 cells - 24 hour (AID 1224878); further: nearly all actives have a fitted effect of over 45% in size; further: potency means the concentration at half of the fitted maximal effect
Summary of the method: as §4

[8] = A CellTox Green Cytotoxicity Assay to monitor cytotoxicity in HepG2 cells - 40 hour (AID 1224879); further: nearly all actives have a fitted effect of over 40% in size; further: potency means the concentration at half of the fitted maximal effect
Summary of the method: as §4

[9] = qHTS RealTime-Glo MT Cell Viability Assay in HEK293 cells - 0 hour (AID 1224880); further: top concentration of the series differs between compounds; nearly all actives have a fitted effect of over 45% in size
Summary of the method: as §3

[10] = A CellTox Green Cytotoxicity Assay to monitor cytotoxicity in HEK293 cells - 32 hour (AID 1224881); further: nearly all actives have a fitted effect of over 40% in size; further: potency means the concentration at half of the fitted maximal effect
Summary of the method: as §2

[11] = A CellTox Green Cytotoxicity Assay to monitor cytotoxicity in HepG2 cells - 0 hour (AID 1224882); further: nearly all actives have a fitted effect of over 35% in size; further: potency means the concentration at half of the fitted maximal effect
Summary of the method: as §4

[12] = A CellTox Green Cytotoxicity Assay to monitor cytotoxicity in HepG2 cells - 32 hour (AID 1224883); further: nearly all actives have a fitted effect of over 50% in size; further: potency means the concentration at half of the fitted maximal effect
Summary of the method: as §4

[13] = A CellTox Green Cytotoxicity Assay to monitor cytotoxicity in HEK293 cells - 8 hour (AID 1224884); further: nearly all actives have a fitted effect of over 35% in size; further: potency means the concentration at half of the fitted maximal effect
Summary of the method: as §2

[14] = qHTS RealTime-Glo MT Cell Viability Assay in HepG2 cells - 16 hour (AID 1224885); further: nearly all actives have a fitted effect of over 50% in size; further: potency means the concentration at half of the fitted maximal effect
Summary of the method: as §5

[15] = qHTS RealTime-Glo MT Cell Viability Assay in HEK293 cells - 24 hour (AID 1224886); further: nearly all actives have a fitted effect of over 50% in size; further: potency means the concentration at half of the fitted maximal effect
Summary of the method: (§6)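 HEK293 cells were seeded at 600 cells/well together with NanoLuc luciferase and cell-permeant prosubstrate, preincubated 5 h at 37 C/5% CO2, then given compound in DMSO by pintool. Luminescence from viable-cell prosubstrate reduction was read repeatedly over 40 h.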

[16] = A CellTox Green Cytotoxicity Assay to monitor cytotoxicity in HEK293 cells - 16 hour (AID 1224888); further: nearly all actives have a fitted effect of over 35% in size
Summary of the method: as §2

[17] = qHTS RealTime-Glo MT Cell Viability Assay in HepG2 cells - 0 hour (AID 1224889); further: nearly all actives have a fitted effect of over 50% in size
Summary of the method: as §5

[18] = qHTS RealTime-Glo MT Cell Viability Assay in HEK293 cells - 16 hour (AID 1224872); further: nearly all actives have a fitted effect of over 50% in size; further: potency means the concentration at half of the fitted maximal effect
Summary of the method: as §6

[19] = qHTS RealTime-Glo MT Cell Viability Assay in HEK293 cells - 8 hour (AID 1224887); further: nearly all actives have a fitted effect of over 50% in size; further: potency means the concentration at half of the fitted maximal effect
Summary of the method: as §3

[20] = A CellTox Green Cytotoxicity Assay to monitor cytotoxicity in HEK293 cells - 24 hour (AID 1224875)
Summary of the method: as §2
On the % scale 0 is the no-effect control and ±100 the full control effect.

Nc1ccc(N=Nc2ccccc2)c(N)n1
active: Potency [4] 24.7 µM and 24.5 µM | Potency [7] 34.9 µM and 17.4 µM | Potency [8] 34.9 µM and 17.4 µM and 26.8 µM | Potency [12] 31.1 µM and 17.4 µM | Potency [15] 39.1 µM and 24.5 µM
inactive: outcome [1] | Potency [2] | outcome [3] | Potency [5] | outcome [6] | Potency [9] | Potency [10] | Potency [11] | Potency [13] | Potency [14] | Potency [16] | Potency [17]

COc1ccc(O)cc1
inactive: outcome [1] | Potency [2] | Potency [18] | outcome [3] | max response [4] -25.5% and -26.5% and -24.7% | Potency [5] | outcome [6] | Potency [7] | Potency [8] | Potency [10] | Potency [11] | Potency [13] | Potency [14] | Potency [19] | Potency [17]

C/C=C/c1ccc(O)c(OC)c1
inactive: outcome [1] | Potency [2] | Potency [18] | outcome [3] | max response [4] -5.09% and 1.37% and 1.68% | Potency [5] | outcome [6] | Potency [7] | Potency [8] | Potency [9] | Potency [10] | Potency [11] | Potency [12] | Potency [13] | Potency [14] | Potency [19] | Potency [16] | Potency [17]

CCn1cc(C(=O)O)c(=O)c2ccc(C)nc21
inactive: Potency [2] | Potency [18] | outcome [3] | max response [4] 3.61% and -3.49% and 2.76% | Potency [20] | Potency [5] | outcome [6] | Potency [7] | Potency [8] | Potency [9] | Potency [10] | Potency [11] | Potency [12] | Potency [13] | Potency [14] | Potency [19] | Potency [17]

CO[C@H]1C=CO[C@@]2(C)Oc3c(C)c(O)c4c(O)c(c(/C=N/N5CCN(C)CC5)c(O)c4c3C2=O)NC(=O)/C(C)=C\C=C[C@H](C)[C@H](O)[C@@H](C)[C@@H](O)[C@@H](C)[C@H](OC(C)=O)[C@@H]1C
active: Potency [18] 6.96 µM and 2.21 µM and 21.3 µM | Potency [4] 22 µM and 15.7 µM | Potency [14] 12.4 µM | Potency [19] 2.77 µM and 988 nM and 10.7 µM
inactive: outcome [1] | Potency [2] | Potency [20] | Potency [5] | outcome [6] | Potency [7] | Potency [8] | Potency [9] | Potency [10] | Potency [11] | Potency [13] | Potency [16] | Potency [17]

CCc1cc(C(N)=S)ccn1
inactive: Potency [2] | Potency [18] | outcome [3] | max response [4] 1.51% and 1.72% and 1.47% | Potency [20] | Potency [5] | outcome [6] | Potency [7] | Potency [8] | Potency [9] | Potency [10] | Potency [11] | Potency [13] | Potency [14] | Potency [15] | Potency [19] | Potency [17]

CC(O)COc1ccccc1 (stereo unspecified)
inactive: outcome [1] | Potency [2] | Potency [18] | outcome [3] | max response [4] 1.14% and -0.457% and -1.74% | Potency [5] | outcome [6] | Potency [7] | Potency [8] | Potency [10] | Potency [11] | Potency [12] | Potency [13] | Potency [14] | Potency [15] | Potency [19] | Potency [16] | Potency [17]

CCCCCCCCCCCCCC(=O)OC(C)C
inactive: Potency [2] | outcome [3] | max response [4] 1.2% and -0.28% | Potency [20] | Potency [5] | outcome [6] | Potency [7] | Potency [8] | Potency [10] | Potency [11] | Potency [13] | Potency [14] | Potency [16] | Potency [17]
inactive and 4.36 µM (active): Potency [18]
inactive and 9.77 µM (active): Potency [19]
active: Potency [4] 2.75 µM

O=C1CCCCCN1
inactive: outcome [1] | Potency [2] | Potency [18] | outcome [3] | max response [4] -1.34% and -3.41% | Potency [5] | outcome [6] | Potency [7] | Potency [8] | Potency [10] | Potency [11] | Potency [13] | Potency [14] | Potency [19] | Potency [17]

CN(C)C=O
inactive: outcome [1] | Potency [2] | Potency [18] | outcome [3] | max response [4] 2.24% and 2.36% | Potency [5] | outcome [6] | Potency [7] | Potency [8] | Potency [10] | Potency [11] | Potency [13] | Potency [14] | Potency [15] | Potency [19] | Potency [17]

CCCCNC(=O)NS(=O)(=O)c1ccc(N)cc1
inactive: Potency [2] | Potency [18] | outcome [3] | max response [4] 3.02% and 10% | Potency [5] | outcome [6] | Potency [7] | Potency [8] | Potency [10] | Potency [11] | Potency [12] | Potency [13] | Potency [14] | Potency [19] | Potency [16] | Potency [17]

CCCCOCCOCCSC#N
inactive: Potency [2] | Potency [18] | outcome [3] | max response [4] 7.99% and 2.19% | Potency [5] | outcome [6] | Potency [7] | Potency [8] | Potency [10] | Potency [11] | Potency [13] | Potency [14] | Potency [15] | Potency [19] | Potency [17]

COC1=CC(=O)C[C@@H](C)[C@]12Oc1c(Cl)c(OC)cc(OC)c1C2=O
active: Potency [8] 24.3 µM and 21.9 µM and 26.8 µM | Potency [12] 34.4 µM
24.3 µM (active) and inactive: Potency [13]
38.6 µM (active) and inactive: Potency [7]
inactive: Potency [2] | Potency [18] | outcome [3] | max response [4] -25.7% | Potency [20] | Potency [5] | outcome [6] | Potency [10] | Potency [11] | Potency [14] | Potency [19] | Potency [16] | Potency [17]

CCCCOCCOCCOC(C)=O
inactive: Potency [2] | Potency [18] | outcome [3] | max response [4] 7.04% and 1.04% | Potency [5] | outcome [6] | Potency [7] | Potency [8] | Potency [10] | Potency [11] | Potency [13] | Potency [14] | Potency [15] | Potency [19] | Potency [16] | Potency [17]

COC(=O)c1ccc(O)cc1
inactive: Potency [2] | Potency [5] | Potency [7] | Potency [8] | Potency [10] | Potency [11] | Potency [12] | Potency [13] | Potency [16]

CC(=O)c1ccc(S(=O)(=O)NC(=O)NC2CCCCC2)cc1
inactive: Potency [2] | Potency [18] | outcome [3] | max response [4] 0.507% and 8.7% and 3.73% | Potency [5] | outcome [6] | Potency [7] | Potency [8] | Potency [9] | Potency [10] | Potency [11] | Potency [12] | Potency [13] | Potency [14] | Potency [19] | Potency [17]

C=CC(=O)NC(C)(C)CS(=O)(=O)O
inactive and 43.6 µM (active): Potency [2] | Potency [8] | Potency [10] | Potency [13]
inactive and 24.5 µM (active): Potency [5] | Potency [7]
inactive and 27.5 µM (active): Potency [11]
inactive: Potency [18] | outcome [3] | max response [4] -2.52% and 4.35% and 4.55% | outcome [6] | Potency [9] | Potency [14] | Potency [15] | Potency [19] | Potency [17]

NC(=O)OCC(COC(N)=O)c1ccccc1
inactive: Potency [2] | Potency [18] | outcome [3] | max response [4] 1.64% and -0.593% | Potency [5] | outcome [6] | Potency [7] | Potency [8] | Potency [10] | Potency [11] | Potency [13] | Potency [14] | Potency [15] | Potency [19] | Potency [16] | Potency [17]

CCCCCCCCCCCCCCCCCC(=O)OCC(O)CO (stereo unspecified)
inactive: Potency [2] | Potency [18] | outcome [3] | max response [4] 10.4% and 6.82% and 1.48% | Potency [20] | Potency [5] | outcome [6] | Potency [7] | Potency [8] | Potency [10] | Potency [11] | Potency [12] | Potency [13] | Potency [14] | Potency [19] | Potency [17]

CC(C)CC(C)CC(O)CC(C)C (stereo unspecified)
inactive: Potency [2] | Potency [18] | outcome [3] | max response [4] -0.631% and 5.18% | Potency [20] | Potency [5] | outcome [6] | Potency [7] | Potency [8] | Potency [10] | Potency [11] | Potency [12] | Potency [13] | Potency [14] | Potency [19] | Potency [16] | Potency [17]

— PubChem BioAssay (Tox21)
